Test results taken from PMC8384837, “Expanding the binding specificity for RNA recognition by a PUF domain”.

How the values were obtained:
Experiment in all cases: yeast three-hybrid, YBZ-1, SC-Leu-His + 0.5 mM 3-AT, 4 days
Details in all cases: tags: N-Gal4 AD-HA kept; label: inside an RPR1-promoter hybrid RNA with tandem MS2 sites; ssRNA
[1] = molecular target: PUM1 PUF domain R2-VFQ R3-THE R4-TFR (Homo sapiens, UniProt Q14671 828-1176, N899V;Y900F;C935T;R936H;Q939E;N971T;H972F;Q975R)
Method in brief: (§1)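 The interaction score is the logarithmic change in variant frequency from input to selection. It uses log2, with a pseudocount of 1 for absent variants, and frequencies came from PCR-amplified, Illumina-sequenced repeat regions. The libraries were Pumilio-1 PUF domains randomized at the three base-contacting residues per repeat, co-expressed with matching RNA elements in strain YBZ-1 (LexA–MS2 coat fusion, HIS3 reporter). Plating lasted four days on SC-Leu (input) or SC-Leu-His + 0.5 mM 3-AT (selection).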

[2] = molecular target: PUM1 PUF domain R3-SRN (Homo sapiens, UniProt Q14671 828-1176, C935S;Q939N)
Method in brief: as §1

[3] = molecular target: PUM1 PUF domain R3-IWY (Homo sapiens, UniProt Q14671 828-1176, C935I;R936W;Q939Y)
Sequence of PUM1 PUF domain R3-IWY (Q14671 828-1176 C935I/R936W/Q939Y): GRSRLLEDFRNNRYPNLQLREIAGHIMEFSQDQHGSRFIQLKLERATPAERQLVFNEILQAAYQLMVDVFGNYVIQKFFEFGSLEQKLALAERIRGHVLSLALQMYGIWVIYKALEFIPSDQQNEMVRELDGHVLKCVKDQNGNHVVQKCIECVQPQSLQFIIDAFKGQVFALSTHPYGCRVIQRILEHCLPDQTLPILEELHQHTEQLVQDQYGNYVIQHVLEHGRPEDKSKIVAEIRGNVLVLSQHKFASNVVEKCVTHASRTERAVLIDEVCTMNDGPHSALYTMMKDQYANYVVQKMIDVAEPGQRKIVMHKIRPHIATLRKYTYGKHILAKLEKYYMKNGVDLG
Method in brief: as §1

[4] = molecular target: PUM1 PUF domain R4-DYM (Homo sapiens, UniProt Q14671 828-1176, N971D;H972Y;Q975M)
Method in brief: as §1

[5] = molecular target: PUM1 PUF domain R2-LIM (Homo sapiens, UniProt Q14671 828-1176, N899L;Y900I;Q903M)
Sequence of PUM1 PUF domain R2-LIM (Q14671 828-1176 N899L/Y900I/Q903M): as the sequence (Q14671 828-1176 C935I/R936W/Q939Y) above, with N72L, Y73I, Q76M, I108C, W109R, Y112Q counted along it
Method in brief: as §1

[6] = molecular target: PUM1 PUF domain R1-LWK (Homo sapiens, UniProt Q14671 828-1176, S863L;R864W;Q867K)
Method in brief: as §1

[7] = molecular target: PUM1 PUF domain R1-RRI (Homo sapiens, UniProt Q14671 828-1176, S863R;Q867I)
Sequence of PUM1 PUF domain R1-RRI (Q14671 828-1176 S863R/Q867I): as the sequence (Q14671 828-1176 C935I/R936W/Q939Y) above, with S36R, Q40I, I108C, W109R, Y112Q counted along it
Method in brief: as §1

[8] = molecular target: PUM1 PUF domain R1-IWR (Homo sapiens, UniProt Q14671 828-1176, S863I;R864W;Q867R)
Sequence of PUM1 PUF domain R1-IWR (Q14671 828-1176 S863I/R864W/Q867R): as the sequence (Q14671 828-1176 C935I/R936W/Q939Y) above, with S36I, R37W, Q40R, I108C, W109R, Y112Q counted along it
Method in brief: as §1

[9] = molecular target: PUM1 PUF domain R3-SCK (Homo sapiens, UniProt Q14671 828-1176, C935S;R936C;Q939K)
Method in brief: as §1

[10] = molecular target: PUM1 PUF domain R3-RAR (Homo sapiens, UniProt Q14671 828-1176, C935R;R936A;Q939R)
Method in brief: as §1

[11] = molecular target: PUM1 PUF domain R5-LWS (Homo sapiens, UniProt Q14671 828-1176, C1007L;R1008W;Q1011S)
Sequence of PUM1 PUF domain R5-LWS (Q14671 828-1176 C1007L/R1008W/Q1011S): as the sequence (Q14671 828-1176 C935I/R936W/Q939Y) above, with I108C, W109R, Y112Q, C180L, R181W, Q184S counted along it
Method in brief: as §1

[12] = molecular target: PUM1 PUF domain R5-TEE (Homo sapiens, UniProt Q14671 828-1176, C1007T;R1008E;Q1011E)
Sequence of PUM1 PUF domain R5-TEE (Q14671 828-1176 C1007T/R1008E/Q1011E): as the sequence (Q14671 828-1176 C935I/R936W/Q939Y) above, with I108C, W109R, Y112Q, C180T, R181E, Q184E counted along it
Method in brief: as §1

[13] = molecular target: PUM1 PUF domain R5-RPM (Homo sapiens, UniProt Q14671 828-1176, C1007R;R1008P;Q1011M)
Method in brief: as §1

[14] = molecular target: PUM1 PUF domain R5-HHH (Homo sapiens, UniProt Q14671 828-1176, C1007H;R1008H;Q1011H)
Sequence of PUM1 PUF domain R5-HHH (Q14671 828-1176 C1007H/R1008H/Q1011H): as the sequence (Q14671 828-1176 C935I/R936W/Q939Y) above, with I108C, W109R, Y112Q, C180H, R181H, Q184H counted along it
Method in brief: as §1

[15] = molecular target: PUM1 PUF domain R5-QHV (Homo sapiens, UniProt Q14671 828-1176, C1007Q;R1008H;Q1011V)
Sequence of PUM1 PUF domain R5-QHV (Q14671 828-1176 C1007Q/R1008H/Q1011V): as the sequence (Q14671 828-1176 C935I/R936W/Q939Y) above, with I108C, W109R, Y112Q, C180Q, R181H, Q184V counted along it
Method in brief: as §1

[16] = molecular target: PUM1 PUF domain R4-DFS (Homo sapiens, UniProt Q14671 828-1176, N971D;H972F;Q975S)
Method in brief: as §1

[17] = molecular target: PUM1 PUF domain R8-SWQ (Homo sapiens, UniProt Q14671 828-1176, N1122S;Y1123W)
Method in brief: as §1

[18] = molecular target: PUM1 PUF domain R4-FNA (Homo sapiens, UniProt Q14671 828-1176, N971F;H972N;Q975A)
Method in brief: as §1

[19] = molecular target: PUM1 PUF domain R8-LYF (Homo sapiens, UniProt Q14671 828-1176, N1122L;Q1126F)
Sequence of PUM1 PUF domain R8-LYF (Q14671 828-1176 N1122L/Q1126F): as the sequence (Q14671 828-1176 C935I/R936W/Q939Y) above, with I108C, W109R, Y112Q, N295L, Q299F counted along it
Method in brief: as §1

[20] = molecular target: PUM1 PUF domain R8-HWP (Homo sapiens, UniProt Q14671 828-1176, N1122H;Y1123W;Q1126P)
Sequence of PUM1 PUF domain R8-HWP (Q14671 828-1176 N1122H/Y1123W/Q1126P): as the sequence (Q14671 828-1176 C935I/R936W/Q939Y) above, with I108C, W109R, Y112Q, N295H, Y296W, Q299P counted along it
Method in brief: as §1

Sequence of PUM1 PUF domain R2-VFQ R3-THE R4-TFR (Q14671 828-1176 N899V/Y900F/C935T/R936H/Q939E/N971T/H972F/Q975R): as the sequence (Q14671 828-1176 C935I/R936W/Q939Y) above, with N72V, Y73F, I108T, W109H, Y112E, N144T, H145F, Q148R counted along it

Question: Which binding signal [1] does the source give for “GGCUAGAACUAGUGGAUCCCCCGGCGCCCGGCGGCUCGAGCCCGGGUAAGUGUACGAAGUCUGCAUGCCGCCGGGCGCCAUGCCUGCAGGUCGACUCUAGAAAACAUG” here?
Answer: The binding signal was 3.9 log2 enrichment (interaction score).

Question: What does the source list for “GGCUAGAACUAGUGGAUCCCCCGGCGCCCGGCGGCUCGAGCCCGGGUAAGUGUAAGUAGUCUGCAUGCCGCCGGGCGCCAUGCCUGCAGGUCGACUCUAGAAAACAUG”?
Answer: binding signal [2]: 1.88 log2 enrichment (interaction score); binding signal [3]: 1.76 log2 enrichment (interaction score)

Question: For “GGCUAGAACUAGUGGAUCCCCCGGCGCCCGGCGGCUCGAGCCCGGGUAAGUGUACAUAGUCUGCAUGCCGCCGGGCGCCAUGCCUGCAGGUCGACUCUAGAAAACAUG”, which binding signal [4] is on record?
Answer: Its binding signal is 5.08 log2 enrichment (interaction score).

Question: “GGCUAGAACUAGUGGAUCCCCCGGCGCCCGGCGGCUCGAGCCCGGGUAAGUGUAAAGAGUCUGCAUGCCGCCGGGCGCCAUGCCUGCAGGUCGACUCUAGAAAACAUG” was tested. Which binding signal [5] did it give?
Answer: The binding signal was 3.94 log2 enrichment (interaction score).

Question: Which results are given for “GGCUAGAACUAGUGGAUCCCCCGGCGCCCGGCGGCUCGAGCCCGGGUAAGUGUAAAUCGUCUGCAUGCCGCCGGGCGCCAUGCCUGCAGGUCGACUCUAGAAAACAUG”?
Answer: binding signal [6]: 4.58 log2 enrichment (interaction score); binding signal [7]: 3.61 log2 enrichment (interaction score); binding signal [8]: 2.56 log2 enrichment (interaction score)

Question: Which binding signal [8] does the source give for “GGCUAGAACUAGUGGAUCCCCCGGCGCCCGGCGGCUCGAGCCCGGGUAAGUGUAAAUUGUCUGCAUGCCGCCGGGCGCCAUGCCUGCAGGUCGACUCUAGAAAACAUG” here?
Answer: The binding signal was 1.52 log2 enrichment (interaction score).

Question: How did the binding signal [9] turn out when “GGCUAGAACUAGUGGAUCCCCCGGCGCCCGGCGGCUCGAGCCCGGGUAAGUGUAAUUAGUCUGCAUGCCGCCGGGCGCCAUGCCUGCAGGUCGACUCUAGAAAACAUG” was run?
Answer: Its binding signal is 3.52 log2 enrichment (interaction score).

Question: And the binding signal [10]?
Answer: The binding signal was 3.75 log2 enrichment (interaction score).

Question: What about the binding signal [3] of the same sequence?
Answer: Its binding signal is 3.36 log2 enrichment (interaction score).

Question: Which results are given for “GGCUAGAACUAGUGGAUCCCCCGGCGCCCGGCGGCUCGAGCCCGGGUAAGUGUGAAUAGUCUGCAUGCCGCCGGGCGCCAUGCCUGCAGGUCGACUCUAGAAAACAUG”?
Answer: binding signal [11]: 1.62 log2 enrichment (interaction score); binding signal [12]: 3.25 log2 enrichment (interaction score)

Question: For “GGCUAGAACUAGUGGAUCCCCCGGCGCCCGGCGGCUCGAGCCCGGGUAAGUGUUAAUAGUCUGCAUGCCGCCGGGCGCCAUGCCUGCAGGUCGACUCUAGAAAACAUG”, which binding signal [13] is on record?
Answer: The binding signal was 2.25 log2 enrichment (interaction score).

Question: And the binding signal [11]?
Answer: The binding signal was 2.93 log2 enrichment (interaction score).

Question: What about the binding signal [14] of the same sequence?
Answer: Its binding signal is 5.29 log2 enrichment (interaction score).

Question: What about the binding signal [15] of the same sequence?
Answer: Its binding signal is 3.88 log2 enrichment (interaction score).

Question: With “GGCUAGAACUAGUGGAUCCCCCGGCGCCCGGCGGCUCGAGCCCGGGUAAGUGUAAAUAGUCUGCAUGCCGCCGGGCGCCAUGCCUGCAGGUCGACUCUAGAAAACAUG” as the sequence, how does the binding signal [16] read?
Answer: Its binding signal is 6.43 log2 enrichment (interaction score).

Question: And the binding signal [17]?
Answer: The binding signal was 4.66 log2 enrichment (interaction score).

Question: And the binding signal [4]?
Answer: Its binding signal is 4.83 log2 enrichment (interaction score).

Question: And the binding signal [2]?
Answer: The binding signal was 4.26 log2 enrichment (interaction score).

Question: What about the binding signal [11] of the same sequence?
Answer: Its binding signal is 2.04 log2 enrichment (interaction score).

Question: What does the source list for “GGCUAGAACUAGUGGAUCCCCCGGCGCCCGGCGGCUCGAGCCCGGGUAAGUGUAUAUAGUCUGCAUGCCGCCGGGCGCCAUGCCUGCAGGUCGACUCUAGAAAACAUG”?
Answer: binding signal [16]: 6.8 log2 enrichment (interaction score); binding signal [18]: 2.23 log2 enrichment (interaction score)

Question: Which binding signal [19] does the source give for “GGCUAGAACUAGUGGAUCCCCCGGCGCCCGGCGGCUCGAGCCCGGGUAAGCGUAAAUAGUCUGCAUGCCGCCGGGCGCCAUGCCUGCAGGUCGACUCUAGAAAACAUG” here?
Answer: The binding signal was 2.3 log2 enrichment (interaction score).

Question: And the binding signal [20]?
Answer: The binding signal was 5.59 log2 enrichment (interaction score).

Question: With “GGCUAGAACUAGUGGAUCCCCCGGCGCCCGGCGGCUCGAGCCCGGGUAAGUGUCAAUAGUCUGCAUGCCGCCGGGCGCCAUGCCUGCAGGUCGACUCUAGAAAACAUG” as the sequence, how does the binding signal [11] read?
Answer: Its binding signal is 2.81 log2 enrichment (interaction score).
